KB-3-1 cytotox: KB-3-1 parental cell cytotoxicity; AID 1347075; KB-3-1 viability, CellTiter-Glo ATP luminescence, 72 h; Potency, µM (titrated, usually from 46.1 µM), actives largely listed as cytotoxic; actives 1.4% (n = 400,000); note: % is set by controls: 0 for no effect and ±100 for the full control effect; nearly all actives have a fitted effect of over 60% in size
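Parental KB-3-1 adenocarcinoma cells in phenol-red-free DMEM with 10% FBS were pin-treated with compounds at several concentrations, incubated 72 h at 37 °C, and viability read by CellTiter-Glo luminescence; concentration-effect curves were fitted after normalization.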
MCF10A rerep: DNA re-replication induction in MCF 10a cells. AID 624296. actives 2.9% (n = 350,000). Potency, µM (series often up to 46.1 µM), for inactives: at the top dose activity, positive = re-replication, hits mostly activators. MCF 10A DNA re-replication, Hoechst nuclear intensity, 48 h; note: % of control where 0% means no effect; nearly all actives have a fitted effect of over 50% in size
PINK1 expr mod: PINK1 expression modulation; PINK1 immunofluorescence, high-content cytometry, 24 h; Potency, µM (highest dose often 76.6 µM), inactives show at the top dose activation (PINK1 increase), most hits filed as activators; actives 0.2% (n = 410,000); AID 624263; active = well fitted activation curve with a large enough effect; inconclusive = small, poorly fitted or top-dose-only effect; cell line not stated here; note: % of control where 0% means no effect; nearly all actives have a fitted effect of over 65% in size
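Stable cell line, 250 cells/well, 12 h attachment; compounds pinned at 5 concentrations, 24 h; CCCP control. Fixed with nuclear dye, primary antibodies 12 h at 10 degrees C, secondary plus cell stain; laser-scanning cytometer read.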
SW480 rerep: inducers of DNA re-replication in SW480 colon cancer cells; SW480 DNA re-replication, Hoechst DNA content imaging, 48 h; Potency, µM (top dose mostly 46.1 µM), for inactives: at the top dose re-replication activation, usual class: activators; actives 1.8% (n = 340,000); AID 624297; note: % of control where 0% means no effect; nearly all actives have a fitted effect of over 55% in size
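Readout is total intensity of Hoechst-stained nuclei, excited at 405 nm and collected at 500-530 nm. Compound treatment lasted 48 hr at 37 C in 5% CO2 before staining.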
PTAP TSG101 blk: blocks PTAP/TSG101 interaction to inhibit HIV-1 budding; AID 493005; Fluorescence polarization, FITC-PTAP peptide / Tsg101 binding; 340,000 tested, under 10 active; Potency, µM (titrated, usually from 115 µM), for the others: at the highest dose activity change, negative = inhibition, most hits filed as inhibitors; Q99816; active = well fitted inhibition curve with a large enough effect in the main read-out, with a control signal flat, not every such curve was filed as active; inconclusive = small, poorly fitted or top-dose-only effect, or effect the other way, or a change in a side signal; inactive = no such curve, though single readings can be large or run the other way; note: % of control where 0% means no effect
Target sequence (Q99816 whole entry, looked up): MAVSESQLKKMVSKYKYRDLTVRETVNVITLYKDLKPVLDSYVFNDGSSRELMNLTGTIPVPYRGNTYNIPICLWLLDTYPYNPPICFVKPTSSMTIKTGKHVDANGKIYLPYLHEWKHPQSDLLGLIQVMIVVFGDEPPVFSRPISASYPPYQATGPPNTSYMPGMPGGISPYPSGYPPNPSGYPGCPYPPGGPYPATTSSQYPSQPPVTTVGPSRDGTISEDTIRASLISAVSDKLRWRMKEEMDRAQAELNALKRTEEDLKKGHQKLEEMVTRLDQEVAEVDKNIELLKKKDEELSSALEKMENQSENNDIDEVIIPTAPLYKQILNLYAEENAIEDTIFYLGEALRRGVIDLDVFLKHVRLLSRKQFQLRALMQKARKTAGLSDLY
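Compounds were pin-transferred onto Tsg101 binding domain (10 uM final) in HEPES pH 7.5 buffer, then FITC-PTAP peptide was added at 50 nM final. After 20 min at RT, polarization reported peptide displacement across a qHTS concentration series.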
KB-V1 MDR tox: kills drug-selected multidrug resistant KB-V1 cells. AID 1347076. KB-V1 MDR cells viability, CellTiter-Glo, 72 h. Potency, µM (titrated, usually from 46.1 µM), most hits filed as cytotoxic. actives 3.4% (n = 400,000); note: % is set by controls: 0 for no effect and ±100 for the full control effect; nearly all actives have a fitted effect of over 60% in size
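Following 72 h at 37 degrees C with compound, KB-V1 cell viability was read by CellTiter-Glo luminescence, medium being phenol-red-free DMEM plus 10% FBS; concentration-response parameters came from normalized, curve-fitted qHTS data.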
* = called active by the depositor; i = inactive; ? = inconclusive; · = no result given; ! = a repeat was not active; [ ] = remark or other dose. A selection: hits, their analogues and other compounds. The true share with any hit is near 6.8%. Unless noted, calls come from the whole dose curve; as a rule, active = well fitted curve in the direction sought with a large enough effect; inconclusive = small, poorly fitted or top-dose-only effect, or another doubt; inactive = no such curve, though single readings can be large; an effect the other way counts as inactive or inconclusive. Potency is the fitted concentration of half-maximal effect.

SMILES	KB-3-1 cytotox	MCF10A rerep	PINK1 expr mod	SW480 rerep	PTAP TSG101 blk	KB-V1 MDR tox
Clc1ccccc1OCCn1cnc2ccccc21	i	-9%	-3%[38.3 µM]	-5%	·	21µM*
Cc1ccc(-c2csc(NC(=S)NC(=O)/C=C/c3ccco3)n2)cc1	5.8µM*	1.6µM*	10%[38.3 µM]	29%	-5%	3.3µM*
CCC1CN(CCNC(=O)c2scc3c2OCCO3)Cc2cc(OC)ccc2O1 (stereo not drawn)	·	·	0%	·	·	·
CC(=O)c1ccc(N=Nc2ccc(C)cc2)cc1	i	12%	6%	5%	-3%	i
CC1=CC(C)(C)Nc2ccc(OC(=O)C(C)N3C(=O)c4ccccc4C3=O)cc21 (stereo not drawn)	?	?	0%	3.7µM*	-2%	?
CCc1ccc(-c2ccc3nnc(SCC(=O)Nc4cccc(C(C)=O)c4)n3n2)cc1	·	·	-1%	·	·	·
Cc1ccc(-n2ncc(C(=O)N3CCN(C4CCCCC4)CC3)c2C2CCN(C(=O)OC(C)(C)C)CC2)cc1C	i	·	1%	·	·	i
Cc1ccc(NC(=O)Nc2nnc(-c3ccncc3)s2)cc1C	?	16µM*	16µM*	3%	-1%	?
O=C(/C=C/Nc1ccccc1Oc1ccccc1)c1ccco1	i	15µM*	0%	-7%	0%	?
N#Cc1c(-c2ccccc2)cc(C2CC2)nc1SCC(=O)c1cccs1	i	17%	3%	9.2µM*	0%	?
Cc1cc(C)n(-c2nc(NCCC(C)C)c3c4c(sc3n2)COC(C)(C)C4)n1	i	3%	22%	-5%	-1%	2.3µM*
COc1cc(/C=C/c2nc3ccccc3s2)cc(OC)c1O	i	?	-1%	3%	1%	i
CN(Cc1ccccc1)Cc1nc2c(c(=O)n(C)c(=O)n2C)n1CCCc1ccccc1	i	?	·	-6%	-5%	16µM*
COc1ccc(-c2nc3cc(C)ccc3cc2CN(C(=O)c2cc(C)nn2C)C2CC2)cc1OC	·	·	0%	·	·	·
CCOc1cc2nc(-c3ccc(OC)c(OC)c3)nc(N3CCOCC3)c2cc1OC	?	?	0%	23µM*	-7%	?
COCCN1CCc2nc(SCC(=O)Nc3ccc(C)c(Cl)c3)[nH]c(=O)c2C1	i	·	-1%	·	·	?
Cc1ccc(S(=O)(=O)N2CCOCC2)cc1NC(=O)c1cc2c(s1)CCC2	i	6%	0%	0%	-1%	i
CCOC(=O)c1cnc(Nc2nc3ccccc3o2)nc1CN1CCN(C)CC1	?	?	3%	?	-2%	13µM*
COc1ccc(C(=O)N(C)Cc2cnn(Cc3ccccc3)c2)cc1S(=O)(=O)N1CCOCC1	5.8µM*	3.7µM*	10%	4.1µM*	1%	i
CCN(Cc1ccccc1)C(=O)c1ccc2c(=O)n3c(nc2c1)CCC3	i	23%	0%	-2%	0%	10µM*
CC1CCCCN1c1nnc(NC(=O)Nc2ccccc2F)s1 (stereo not drawn)	i	·	-1%	·	·	i
N#C/C(=C(/O)c1cccs1)c1nc2ccccc2[nH]1	i	18µM*	5%	16µM*	-5%	?
COc1cc(C(=O)NCC(c2ccc3c(c2)OCO3)N2CCOCC2)cc(OC)c1OC (stereo not drawn)	·	·	1%	·	·	·
Cc1ccc(S(=O)(=O)/N=C2/C=C(C3C(=O)CC(C)(C)CC3=O)C(=O)c3ccccc32)cc1	i	?	7%	?	-3%	16µM*
COc1ccc(CC(=O)NCc2nc3cccnc3n2Cc2ccc(C)cc2)cc1OC	·	·	-1%	·	·	·
SMILES	KB-3-1 cytotox	MCF10A rerep	PINK1 expr mod	SW480 rerep	PTAP TSG101 blk	KB-V1 MDR tox
CC(=O)c1cc2c(cc1N/C(=N/S(=O)(=O)c1ccc(F)cc1)c1ccccc1)OCO2	i	·	0%	·	·	i
COCCNC(=O)/C(C#N)=C\c1ccc(CNC(=O)C(=O)Nc2ccc(C)c(C)c2)o1	i	?	0%	-8%	-7%	i
COc1cc2[nH]c(=O)n(Cc3ccc(C(=O)N4CCN(c5cc(Cl)ccc5C)CC4)cc3)c(=O)c2cc1OC	i	·	2%	·	·	i
Cc1ccc(S(=O)(=O)Nc2nc3ccccc3nc2Nc2cccc(S(=O)(=O)N3CCCC3)c2)cc1	?	21µM*	?	?	?	?
O=C(Nc1ccc2nn(-c3ccccc3)nc2c1)c1cccs1	i	0%	23%[38.3 µM]	10%	1%	i
CC(C)c1ccc(-c2nc(C(N)=O)c3c(n2)n(-c2ccc4c(c2)OCO4)c(=O)n3C)cc1	?	·	-1%	·	·	i
CN1Cc2c(N3CCOCC3)nc3sc(C#N)c(N)c3c2CC1(C)C	i	12%	-1%	-11%	-3%	i
COc1ccc(N/N=C(\C#N)C(N)=O)cc1	i	-3%	0%	-7%	0%	i
O=S(=O)(Nc1ccccc1OC(F)F)c1ccc(S(=O)(=O)N2CCCC2)cc1	i	7%	1%	-8%	-2%	18µM*
O=C(NCCCN1CCN(c2cccc(Cl)c2)CC1)c1cnn(-c2ccc(F)cc2)c1-n1cccc1	?	·	3%	·	·	?
O=C(Nc1cc(Cl)ccc1-n1cncn1)c1ccc([N+](=O)[O-])s1	?	21µM*	5µM*	23µM*	-4%	?
Cc1ccccc1Cc1nc2cccnc2n1C1CCN(C(=O)CC2NC(=O)c3ccccc32)CC1 (stereo not drawn)	·	·	1%	·	·	·
O=[N+]([O-])c1ccc(N2CCN(Cc3ccccc3)CC2)c2c1no[n+]2[O-]	2.1µM*	·	1%	·	·	6.5µM*
CC(=O)CSc1nnc2c3ccccc3nc(C(C)(C)C)n12	i	?	2%	?	-2%	i
CCN(CC)S(=O)(=O)c1ccc2c(c1)N(CC(=O)Nc1ccc(OC)cc1)C(=O)CS2	i	·	-2%	·	·	i
Cc1ccc(-n2nnnc2SCC(=O)NCC2(N3CCCCC3)CCCCC2)c(C)c1	?	?	-2%	?	6%	i
COc1ccc2nc(C)cc(Nc3ccc(Cl)c(Cl)c3)c2c1	?	·	3%	·	·	?
COCc1c(C(=O)Nc2ccc(C)c(S(=O)(=O)N3CCOCC3)c2)oc2ccccc12	?	?	2%	-1%	-1%	4.6µM*

Source: PubChem BioAssay
